Where “and” joins values, the source holds several entries; their conditions need not be identical. Identical values can stand only once. Hit rate of the full screen: of about 400,000 compounds, about 2,200 (0.55%) were called active. Roughly 1% stayed inconclusive and do not appear here. The call rests on the fitted dose curve; in most records, active means well fitted inhibition curve with a large enough effect; inconclusive means small, poorly fitted or top-dose-only effect, or another doubt; inactive means no such curve, though single readings can be large or run the other way. Many of the other results were omitted from the sample, so actives are more common in it than they were.
What follows are molecules tested against DNA polymerase kappa (Homo sapiens) (UniProt Q9UBT6) (assay: qHTS for Inhibitors of Polymerase Kappa). Conditions: purified Pol kappa, fluorescent DNA synthesis assay, 10 min; series mostly up to 107 µM; activity, negative = inhibition: at the top concentration.
Sequence of DNA polymerase kappa (Homo sapiens) (Q9UBT6 whole entry, looked up): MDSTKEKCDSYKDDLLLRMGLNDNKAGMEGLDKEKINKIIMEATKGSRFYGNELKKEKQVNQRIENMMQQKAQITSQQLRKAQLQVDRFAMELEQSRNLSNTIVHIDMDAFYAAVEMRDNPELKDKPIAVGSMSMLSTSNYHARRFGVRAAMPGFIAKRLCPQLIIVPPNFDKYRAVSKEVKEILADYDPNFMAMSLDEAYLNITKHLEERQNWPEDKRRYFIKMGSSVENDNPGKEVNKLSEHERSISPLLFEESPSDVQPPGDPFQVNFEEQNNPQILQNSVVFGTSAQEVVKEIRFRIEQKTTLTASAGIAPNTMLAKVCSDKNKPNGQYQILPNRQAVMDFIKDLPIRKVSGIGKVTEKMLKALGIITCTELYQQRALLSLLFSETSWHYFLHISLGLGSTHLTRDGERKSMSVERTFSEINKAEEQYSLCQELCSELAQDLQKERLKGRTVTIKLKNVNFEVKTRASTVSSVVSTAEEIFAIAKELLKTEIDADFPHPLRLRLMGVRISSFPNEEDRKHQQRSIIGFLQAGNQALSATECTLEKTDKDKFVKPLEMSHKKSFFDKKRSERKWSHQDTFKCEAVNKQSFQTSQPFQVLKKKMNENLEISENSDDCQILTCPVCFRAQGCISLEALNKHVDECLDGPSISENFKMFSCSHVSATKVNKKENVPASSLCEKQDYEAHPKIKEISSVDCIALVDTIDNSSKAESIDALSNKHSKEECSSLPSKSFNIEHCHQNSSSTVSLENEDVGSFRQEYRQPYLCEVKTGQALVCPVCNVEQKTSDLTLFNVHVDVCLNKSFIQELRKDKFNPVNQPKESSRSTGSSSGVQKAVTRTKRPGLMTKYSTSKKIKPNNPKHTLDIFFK
Outline: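 Fluorescent qHTS in 1536-well format: enzyme (10 nM) and compound sat 15 min at room temperature before 50 nM substrate (final) was added. Signal taken at 0 and 10 min; no-enzyme buffer wells were negative controls.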
On the % scale 0 is the no-effect control and ±100 the full control effect; potency means the concentration at half of the fitted maximal effect.

Compound	activity, negative = inhibition	Potency
COc1ccc(Nc2cc(C(=O)NCCCN(C)c3ccccc3)c3ccccc3n2)c(OC)c1	-14.6% [at 60.1 µM] (inactive)	–
CC(C)c1ccc2c(c1)c(SC(C)(C)C)c(CC(C)(C)C(=O)O)n2Cc1ccc(Cl)cc1	–	29.9 µM (active) and 79.4 µM (active)
O=C(O)C(O)[C@@](O)(Cc1ccc(O)cc1)C(=O)O (some centres undefined)	-7.48% [at 60.1 µM] (inactive)	–
CCN(C(=O)COC(=O)/C=C/c1nc2ccccc2s1)C1CCS(=O)(=O)C1 (centres undefined)	6.34% (inactive)	–
COc1cccc(N2CC(NC(=O)/C=C\c3ccccc3)CC2=O)c1 (centres undefined)	-8.26% [at 60.1 µM] (inactive)	–
CCOCCOC(=O)C(C)Oc1ccc(Oc2ncc(C(F)(F)F)cc2Cl)cc1 (centres undefined)	0.515% [at 60.1 µM] (inactive)	–
CCN(CC)CCOc1ccc2c(c1)C(=NNC(=O)c1ccccn1)c1cc(OCCN(CC)CC)ccc1-2	–	10 µM (active)
CC(C)[C@H](CO)Nc1nc(Nc2cc(N)cc(Cl)c2)c2ncn(C(C)C)c2n1	-6.51% [at 19.4 µM] (inactive)	–
COCCn1c(=O)c(CCc2ccccc2)nc2cnc(N3CCNCC3)nc21	2.58% [at 60.1 µM] (inactive)	–
CN(C(=O)COC(=O)c1cc(-c2ccco2)nc2ccccc12)C1CCS(=O)(=O)C1 (centres undefined)	–	20 µM (active)
Cc1ccc(-c2ncc(Cl)cc2-c2ccc(S(C)(=O)=O)cc2)cn1	1.36% [at 60.1 µM] (inactive)	–
O=S(=O)(c1cc(Cl)ccc1Cl)N1CCN(Cc2ccco2)CC1	-8.66% (inactive)	–
COc1ccc(Cc2nnc(NC(=O)Cc3cccs3)s2)cc1	–	14.1 µM (active)
COc1cccc(NC(=O)COC(=O)/C=C/c2ccco2)c1	–	79.4 µM (active)
CCCCC/C=C\CC1OC1CCCCCCCC(=O)O (centres undefined)	-0.735% [at 19.4 µM] (inactive)	–
Cc1ccc(Cn2cnc3c(cnn3C(C)(C)C)c2=O)c(F)c1	-5.83% (inactive)	–
CCOC(=O)C1CCCN(C(=O)c2ccc(CS(=O)(=O)c3ccc(Br)cc3)o2)C1 (centres undefined)	-1.17% (inactive)	–
O=C(c1csnn1)N1CCC[C@@]2(CCN(c3cccc(-c4ccccc4)c3)C2)C1	0.0963% [at 60.1 µM] (inactive)	–
NC(=O)Nc1ccc(/C=C/c2ccnc3ccccc23)cc1	3.65% (inactive)	–
Cc1ccc(/C=C/C(=O)Nc2ccc([N+](=O)[O-])c(NC(=O)/C=C/c3ccc(C)o3)c2)o1	–	28.2 µM (active)
COc1cccc(Nc2ncc3ncc(=O)n(C4CC4)c3n2)c1	-2.43% [at 60.1 µM] (inactive)	–
CN(C(=O)CSc1nnc(NC(=O)Nc2ccccc2)s1)c1ccccc1	-11.2% [at 60.1 µM] (inactive)	–
Cc1cccc(CNc2ccnc(-c3cccnc3)n2)c1	-9.88% [at 60.1 µM] (inactive)	–
C=C(C)C1CC=C(C)C(O)C1 (centres undefined)	-10.7% [at 60.1 µM] (inactive)	–
Brc1ccc(C2=NCCC(c3ccccc3)O2)cc1 (centres undefined)	-13.9% (inactive)	–
O=C(c1cc2cc(Br)cc(Br)c2oc1=O)N1CCOCC1	-6.06% (inactive)	–
CN(C)c1ccc(C=Nc2ccc(/C=C/c3ccnc4ccccc34)cc2)cc1	-10.6% (inactive)	–
Oc1c(C(c2ccccc2Cl)N2CCOCC2)sc2nc(-c3ccco3)nn12 (centres undefined)	-5.77% [at 60.1 µM] (inactive)	–
Nc1ccc(/C=C/c2ccnc3ccccc23)c([N+](=O)[O-])c1	-5.61% (inactive)	–

From PubChem BioAssay AID588579 (National Center for Advancing Translational Sciences (NCATS), 2011)
